A selection: hits, their analogues and other compounds. The true share with any hit is near 3%.
SENP8 block-1 = inhibitors of human SENP8 protease; Q96LD8; inhibition, % at 10 µM; 330,000 compounds, 1.2% hits; purified SENP8, Z-RLRGG-aminoluciferin cleavage, luminescence; in the data active means inhibition above about 50%
Target sequence (Q96LD8 whole entry, looked up): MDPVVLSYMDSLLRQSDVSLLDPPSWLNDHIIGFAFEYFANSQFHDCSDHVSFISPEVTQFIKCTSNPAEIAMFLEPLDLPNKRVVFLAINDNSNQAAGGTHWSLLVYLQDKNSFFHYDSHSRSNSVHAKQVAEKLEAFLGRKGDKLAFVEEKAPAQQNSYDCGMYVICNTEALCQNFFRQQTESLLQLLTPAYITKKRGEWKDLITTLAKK
SENP6 inh = SENP6 protease inhibition; Recombinant SENP6 catalytic domain, aminoluciferin luminescence; Q9GZR1; 330,000 compounds, 1.8% hits; inhibition, % at 10 µM;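 active means inhibition above about 50% at the single tested dose, limit read from the data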;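 further: plate controls were DMSO wells with enzyme for no effect and DMSO wells lacking enzyme for full effect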
SENP7 inh = blocks the human protease SENP7; Q9BQF6; recombinant SENP7, Z-RLRGG-aminoluciferin luminescence, 40 min; inhibition, % at 5 µM; 330,000 compounds, 1.5% hits; AID 434973;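 active means inhibition above about 50% at the single test dose, limit read from the data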;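 further: plate controls were DMSO with enzyme for no effect and no enzyme buffer wells for full effect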
Target sequence (Q9BQF6 706-1050 limits assumed): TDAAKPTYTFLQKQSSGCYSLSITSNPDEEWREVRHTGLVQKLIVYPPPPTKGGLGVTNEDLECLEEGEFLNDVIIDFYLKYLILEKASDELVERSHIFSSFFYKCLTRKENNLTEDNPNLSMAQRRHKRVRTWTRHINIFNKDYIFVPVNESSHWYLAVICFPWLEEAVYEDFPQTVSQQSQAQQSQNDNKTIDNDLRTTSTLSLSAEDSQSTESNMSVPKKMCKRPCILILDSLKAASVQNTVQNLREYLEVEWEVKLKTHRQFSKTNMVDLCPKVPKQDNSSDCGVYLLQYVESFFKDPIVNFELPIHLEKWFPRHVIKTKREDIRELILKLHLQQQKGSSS
SENP8 block-2 = SENP8 (human) protease inhibition; recombinant SENP8, Nedd8 substrate fluorescence; Q96LD8; AID 602440; inhibition, % at 20 µM; 360,000 compounds, 0.64% hits; in the data active means inhibition mostly above about 40%, no sharp cut-off; inactive means mostly below about 27%
TRAIL sens C8 = caspase-8 TRAIL sensitization | NB7+C8 cells + TRAIL, ATPlite viability luminescence | inhibition (viability loss, TRAIL sensitization), % at 10 µM | 360,000 compounds, 1% hits;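 active means compounds causing at least 50% loss of cell viability in the single-dose screen, relative to plate controls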
PPC-1+TRAIL kill = kills PPC-1 cancer cells in the presence of TRAIL; cell killing (% activity), % at 4 µM or 5 µM; PPC-1 cells + TRAIL, ATPLite viability luminescence; 220,000 compounds, 0.41% hits;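 active means cell killing above 50% in the first pass at 4 µM, then a duplicate retest at 5 µM averaging 50% or more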;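 further: plate controls were cells with TRAIL plus DMSO for no effect and medium-only wells lacking cells for full effect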
* hit, by the source's call; i = inactive; / = no result given.

SMILES	SENP8 block-1	SENP6 inh	SENP7 inh	SENP8 block-2	TRAIL sens C8	PPC-1+TRAIL kill
CCOC(=O)C1=C(COC(=O)CCOc2cc(C)ccc2C)NC(=O)NC1C (configuration not stated)	2	5	0	10	8	/
Cc1ccc(C(C)C)c(OCC(=O)Nc2ccc3c(c2)nc(CCN2CCCCC2)n3C)c1	5	12	-7	17	56*	/
Nc1ccc(O)c2c1C(=O)c1ccccc1C2=O	5	4	3	65*	-2	18
CC(=O)N[C@@H](C)C(=O)OC(C)C(=O)Nc1cccc([N+](=O)[O-])c1 (some centres not stated)	/	/	/	15	-1	4
COc1ccc(-c2nsc3c(SCc4ccccc4)ncnc23)cc1	-8	21	4	-398	-5	8
CC(O)CC(=O)OC[C@]12CC[C@H]3[C@@](C)(CC[C@H]4C(C)(C)CCC[C@]34C)[C@@H]1CC(C1=CC(=O)OC1O)O2 (some centres not stated)	/	/	/	6	86*	/
O=C(C[C@H]1C[C@H](C(=O)N2CCCCC2)[C@@]2(CCc3ccccc3)c3[nH]c4ccc(Cl)cc4c3CCN2C1=O)NCCC1=CCCCC1	/	/	-6	0	55*	/
O=C(NCc1cccnc1)c1[nH]c(C(F)(F)F)nc1-c1ccccc1	/	/	/	22	-17	/
CC(C)Cc1nc2oc3c(Cl)ncnc3c2c2c1CCCC2	-11	-21	10	22	67*	3
COc1ccc(-n2ncc3c(N4CCN(c5cccc(C)c5C)CC4)ncnc32)cc1	2	-2	4	-50	9	/
CC1=NN(c2ccccc2)C(=O)C1N=Nc1ccc(N)cc1 (configuration not stated)	11	6	11	61*	23	14
CCC1=NN(C(=O)c2cccc(Br)c2)C(O)(c2ccc(Br)cc2)C1 (configuration not stated)	-5	0	6	20	49*	-9
O=C(Nc1cccc(Cl)c1)Nc1cccc(C(=O)O)c1	87*	96*	93*	26	23	14
COc1cc(/C=N/NC(=O)c2cc(C)oc2C)ccc1O	-11	-5	-1	-36	-4	16
N#C/C=C1/NC(=O)c2ccccc2S1	-4	-1	7	44*	-7	20
CC(C)(C)NC(=O)C1c2ccccc2OCC(=O)N1CCCN1CCOCC1 (configuration not stated)	/	/	/	13	-2	/
CC(=O)Nc1cc(-c2ccc(S(C)(=O)=O)cc2)cn2c(-c3ccc(F)c(Cl)c3)cnc12	/	/	/	-344	-3	/
C(=Cc1c[nH]c2ccccc12)c1ccc2ccccc2n1	/	/	/	i	71*	/
COc1ccc2c(c1OC)C(=O)OC2C1c2c(cc3c(c2OC)OCO3)CCN1C (configuration not stated)	3	-15	1	-12	-2	7
CNC(=O)Nc1ccccc1C(=O)Nc1ccccc1	-7	-13	6	0	10	-25
CCC1(c2ccc(F)cc2)NC(=O)N(CC(=O)Nc2cc(S(=O)(=O)N(C)C)ccc2Cl)C1=O (configuration not stated)	4	2	-6	4	-4	14
COc1ccc(S(=O)(=O)N2CCC(C(=O)N(C)Cc3ccc(C)o3)CC2)cc1OC	6	-17	0	0	-3	/
COCCN1C(=O)/C(=C/c2ccc(N3CCCC3)cc2)SC1=S	5	0	9	44*	11	12
COC(=O)/C(N=Nc1cccc(C(F)(F)F)c1)=C(\C)O	-3	0	3	49*	3	-8
O=C1C(=Cc2ccc(F)cc2)CCc2ccccc21	/	/	/	9	80*	/
SMILES	SENP8 block-1	SENP6 inh	SENP7 inh	SENP8 block-2	TRAIL sens C8	PPC-1+TRAIL kill
O=S(=O)(Nc1nc2ccccc2nc1N1CCc2ccccc2C1)c1ccc(Br)cc1	/	/	/	-297	61*	56*
O=C(Nc1nc2cc3c(cc2s1)OCCO3)c1ccc([N+](=O)[O-])o1	74*	87*	88*	-22	69*	/
Cc1[nH]n(-c2ccccc2)c(=O)c1-c1ccc(Cl)cc1	3	2	3	-19	-10	24
O=C(Nc1ccncc1)c1ccc(F)cc1	2	-5	8	18	-15	4
CC(C)N1CCC1(C)C(=O)Nc1nccc2cccnc12 (configuration not stated)	/	/	/	-129	-2	/
CNc1nc(SCC(=O)Nc2ccccc2)nc(N2CCOCC2)n1	1	-5	1	2	-11	/
CN(C)CCCNC(=O)c1ccccn1	2	-4	2	8	6	3
C=C1C(=O)C23C(O)C1CCC2C12CCCC(C)(COC(C)=O)C1C(O)C3(O)OC2 (configuration not stated)	/	/	/	12	74*	/
C/C(=N\NC(=O)c1ccc(Br)cc1)C1C(=O)c2ccccc2C1=O	94*	97*	57*	18	13	10
C=C(C)c1cc2c(ccc3ccc(=O)oc32)o1	-8	-6	-5	-10	87*	/
CSc1ccc(C(O)c2ncc(-c3ccc(F)cc3)[nH]2)cc1 (configuration not stated)	/	/	/	-2	2	/
COc1ccc2nc(NNC(=O)c3cc(=O)c4ccccc4o3)sc2c1	22	47	-2	-47	48*	16
COc1ccc(C(=O)/C=C/c2ccccc2)c(OC)c1	42	47	38	33	26	16
C=CCNC(=O)C1CC(=O)N(c2ccc(OCC(=O)N3CCCC3)cc2)C1 (configuration not stated)	-8	-6	9	14	-1	/
Cc1nc(N/N=C/c2ccc(Br)cc2)cc(N2CCOCC2)n1	-21	-11	-3	3	0	/
CS(=O)(=O)Nc1cccc(NC(=O)C2Cc3c(-c4ccco4)ccnc3O2)c1 (configuration not stated)	/	/	/	5	53*	/
COC1=CC(=NCl)C=CC1=NCl	/	/	/	76*	-1	/
CN(NC(=O)c1cccc(Cl)c1)c1nc(-c2ccccc2)nnc1C(F)(F)F	-7	-17	-9	29	53*	7
O=C(/C=C/C(Cl)(Cl)Cl)Nc1ccc(Cl)cc1	/	/	/	7	93*	/
COc1ccc(C(C(=O)NC2CCCCC2)N(C(=O)CCl)c2ccc(OC)cc2)cc1 (configuration not stated)	0	5	4	8	96*	35
CN1CCN(c2ccc(NC(=O)N3CCc4ccccc43)cc2)CC1	-5	-20	1	12	61*	/
CCOc1ccc(OCC(=O)N(CCC2=CCCCC2)c2c(N)n(Cc3ccccc3)c(=O)[nH]c2=O)cc1	-1	-21	2	6	56*	/
O=[N+]([O-])c1ccc(-c2nc(-c3ccncc3)no2)cc1	2	10	6	38	13	12
CC(C)(C)c1cc[n+](-c2[nH]c(=O)sc2/C=N/NC([S-])=Nc2ccccc2)cc1	4	-2	4	25*	-2	7
Cc1cc(N/N=C/c2ccccc2O)c2ccccc2n1	-6	-24	8	-23	21	/
N/C(Cc1ccc(Cl)cc1)=N\OC(=O)c1ccc2ccccc2c1	-1	-6	2	13	95*	6

Source: PubChem BioAssay (Sanford-Burnham Center for Chemical Genomics)
